Reference: PubChem BioAssay AID1159580 (chemical genetic matrix, 2015)
Among all 5,500 compounds or so, about 2,000 (36%) were called active. Not shown: some 18% with an inconclusive outcome. Rule as the data show it: active = normalized growth mostly below about 0.91 (no sharp cut-off); inconclusive = no clear call, values can overlap the other calls; inactive = mostly above about 0.92. The list shows a part of the results.

Test: chemical genetic growth profiling, strain panel (AID 1159580);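 also: tested at 20 µM; growth read once vehicle control cultures reached saturation at 30 °C; 1 = growth at the plate median or of vehicle wells; lower values mean less growth of the strain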
Settings: growth OD
[1] = S. cerevisiae deletion strains, locus YHR030C, strain SLT2, active compounds read low
[2] = S. cerevisiae deletion strains, locus YJL187C, strain SWE1, active compounds read low

Measured: normalized growth

COC(=O)c1cccc(NC(=O)CC2C(=O)NCCN2C(=O)c2cccs2)c1 (centres undefined)
inactive: S. cerevisiae deletion strains, locus YAL013W, strain DEP1, active compounds read low 1.02 | S. cerevisiae deletion strains, locus YBR229C, strain ROT2, active compounds read low 1.02 | S. cerevisiae deletion strains, locus YDL101C, strain DUN1, active compounds read low 1 | S. cerevisiae deletion strains, locus YDL134C, strain PPH21, active compounds read low 1.04 | S. cerevisiae deletion strains, locus YDR150W, strain NUM1, active compounds read low 0.982 | S. cerevisiae deletion strains, locus YEL061C, strain CIN8, active compounds read low 1.01 | S. cerevisiae deletion strains, locus YGR078C, strain PAC10, active compounds read low 1.01 | [1] 1.07 | S. cerevisiae deletion strains, locus YHR087W, strain rtc3, active compounds read low 0.987 | [2] 0.989 | S. cerevisiae deletion strains, locus YJR043C, strain POL32, active compounds read low 1.02 | S. cerevisiae deletion strains, locus YJR075W, strain HOC1, active compounds read low 1.01 | S. cerevisiae deletion strains, locus YLR039C, strain RIC1, active compounds read low 1.02 | S. cerevisiae deletion strains, locus YLR058C, strain SHM2 (second series), active compounds read low 0.996 | S. cerevisiae deletion strains, locus YLR085C, strain ARP6, active compounds read low 0.997 | S. cerevisiae deletion strains, locus YLR262C, strain YPT6, active compounds read low 1.08 | S. cerevisiae deletion strains, locus YML094W, strain GIM5, active compounds read low 0.993 | S. cerevisiae deletion strains, locus YMR219W, strain ESC1, active compounds read low 1.01 | S. cerevisiae deletion strains, locus YMR263W, strain SAP30, active compounds read low 0.958 | S. cerevisiae deletion strains, locus YMR307W, strain GAS1, active compounds read low 1.01 | S. cerevisiae deletion strains, locus YNL128W, strain TEP1, active compounds read low 1.01 | S. cerevisiae deletion strains, locus YNL153C, strain GIM3, active compounds read low 1.01 | S. cerevisiae deletion strains, locus YNL298W, strain CLA4 (second series), active compounds read low 1.04 | S. cerevisiae deletion strains, locus YNL322C, strain KRE1, active compounds read low 1 | S. cerevisiae deletion strains, locus YNR030W, strain Alg12, active compounds read low 1.03 | S. cerevisiae deletion strains, locus YPL055C, strain LGE1, active compounds read low 0.941 | S. cerevisiae deletion strains, locus YPL241C, strain CIN2, active compounds read low 1.01 | S. cerevisiae deletion strains, locus YPR135W, strain CTF4, active compounds read low 1.1 | S. cerevisiae strains, strain wild type, active compounds read low 1.02

COC(=O)Nc1nc2ccc(S(=O)c3ccccc3)cc2[nH]1 (centres undefined)
inactive: S. cerevisiae deletion strains, locus YAL021C, strain ccr4, active compounds read low 1.01 | S. cerevisiae deletion strains, locus YAL026C, strain drs2, active compounds read low 0.986 | S. cerevisiae deletion strains, locus YAL030W, strain snc1, active compounds read low 0.997 | S. cerevisiae deletion strains, locus YBL061C, strain skt5, active compounds read low 0.995 | S. cerevisiae deletion strains, locus YBR009C, strain hhf1, active compounds read low 0.999 | S. cerevisiae deletion strains, locus YBR023C, strain chs3, active compounds read low 0.993 | S. cerevisiae deletion strains, locus YBR171W, strain sec66, active compounds read low 0.971 | S. cerevisiae deletion strains, locus YBR231C, strain swc5, active compounds read low 0.993 | S. cerevisiae deletion strains, locus YBR279W, strain paf1, active compounds read low 0.994 | S. cerevisiae deletion strains, locus YCL011C, strain gbp2, active compounds read low 1.01 | S. cerevisiae deletion strains, locus YCL016C, strain dcc1, active compounds read low 1.01 | S. cerevisiae deletion strains, locus YCL061C, strain MRC1, active compounds read low 0.994 | S. cerevisiae deletion strains, locus YCL069W, strain vba3, active compounds read low 0.988 | S. cerevisiae deletion strains, locus YCR088W, strain abp1, active compounds read low 0.998 | S. cerevisiae deletion strains, locus YDL005C, strain med2, active compounds read low 0.994 | S. cerevisiae deletion strains, locus YDL040C, strain nat1, active compounds read low 1 | S. cerevisiae deletion strains, locus YDR001C, strain nth1, active compounds read low 0.983 | S. cerevisiae deletion strains, locus YDR069C, strain doa4, active compounds read low 0.99 | S. cerevisiae deletion strains, locus YDR137W, strain rgp1, active compounds read low 0.996 | S. cerevisiae deletion strains, locus YDR159W, strain sac3, active compounds read low 0.966 | S. cerevisiae deletion strains, locus YDR195W, strain ref2 0.969 | S. cerevisiae deletion strains, locus YDR297W, strain sur2, active compounds read low 0.997 | S. cerevisiae deletion strains, locus YDR334W, strain swr1, active compounds read low 0.983 | S. cerevisiae deletion strains, locus YDR335W, strain msn5, active compounds read low 0.973 | S. cerevisiae deletion strains, locus YDR392W, strain spt3, active compounds read low 1 | S. cerevisiae deletion strains, locus YEL003W, strain gim4, active compounds read low 0.962 | S. cerevisiae deletion strains, locus YEL037C, strain rad23, active compounds read low 0.993 | S. cerevisiae deletion strains, locus YEL061C, strain CIN8 (second series), active compounds read low 0.983 | S. cerevisiae deletion strains, locus YER015W, strain faa2, active compounds read low 0.995 | S. cerevisiae deletion strains, locus YER016W, strain bim1, active compounds read low 0.986 | S. cerevisiae deletion strains, locus YER111C, strain swi4, active compounds read low 0.986 | S. cerevisiae deletion strains, locus YER155C, strain BEM2 (second series), active compounds read low 0.953 | S. cerevisiae deletion strains, locus YFR010W, strain ubp6, active compounds read low 0.988 | S. cerevisiae deletion strains, locus YGL167C, strain pmr1, active compounds read low 0.984 | S. cerevisiae deletion strains, locus YGL173C, strain kem1, active compounds read low 0.991 | S. cerevisiae deletion strains, locus YGL227W, strain vid30, active compounds read low 0.986 | S. cerevisiae deletion strains, locus YGL240W, strain doc1, active compounds read low 0.967 | S. cerevisiae deletion strains, locus YGL253W, strain hxk2, active compounds read low 0.998 | S. cerevisiae deletion strains, locus YHR013C, strain ard1, active compounds read low 1.02 | S. cerevisiae deletion strains, locus YHR027C, strain rpn1, active compounds read low 0.989 | [1] 1.03 | S. cerevisiae deletion strains, locus YHR079C, strain IRE1, active compounds read low 1.02 | S. cerevisiae deletion strains, locus YHR142W, strain chs7, active compounds read low 0.994 | S. cerevisiae deletion strains, locus YJL092W, strain hpr5, active compounds read low 0.984 | S. cerevisiae deletion strains, locus YJL095W, strain BCK1 (second series), active compounds read low 1 | S. cerevisiae deletion strains, locus YJL095W, strain BCK1, active compounds read low 0.972 | S. cerevisiae deletion strains, locus YJL115W, strain asf1, active compounds read low 0.985 | S. cerevisiae deletion strains, locus YJL129C, strain trk1, active compounds read low 0.981 | S. cerevisiae deletion strains, locus YJL154C, strain vps35, active compounds read low 0.987 | S. cerevisiae deletion strains, locus YJL164C, strain tpk1, active compounds read low 1.01 | S. cerevisiae deletion strains, locus YJL166W, strain qcr8, active compounds read low 0.975 | [2] 0.984 | S. cerevisiae deletion strains, locus YJR066W, strain TOR1, active compounds read low 0.975 | S. cerevisiae deletion strains, locus YKL160W, strain elf1, active compounds read low 0.99 | S. cerevisiae deletion strains, locus YKR026C, strain gcn3, active compounds read low 0.979 | S. cerevisiae deletion strains, locus YKR091W, strain srl3, active compounds read low 1 | S. cerevisiae deletion strains, locus YLL001W, strain dnm1, active compounds read low 0.976 | S. cerevisiae deletion strains, locus YLL026W, active compounds read low 1 | S. cerevisiae deletion strains, locus YLL041C, strain sdh2, active compounds read low 0.99 | S. cerevisiae deletion strains, locus YLR027C, strain aat2, active compounds read low 0.989 | S. cerevisiae deletion strains, locus YLR113W, strain HOG1, active compounds read low 0.982 | S. cerevisiae deletion strains, locus YLR221C, strain rsa3, active compounds read low 1.01 | S. cerevisiae deletion strains, locus YLR258W, strain gsy2, active compounds read low 0.984 | S. cerevisiae deletion strains, locus YLR262C, strain YPT6 (second series), active compounds read low 0.987 | S. cerevisiae deletion strains, locus YLR320W, strain mms22, active compounds read low 1 | S. cerevisiae deletion strains, locus YLR342W, strain FKS1, active compounds read low 0.991 | S. cerevisiae deletion strains, locus YLR357W, strain rsc2, active compounds read low 0.993 | S. cerevisiae deletion strains, locus YLR370C, strain arc18, active compounds read low 0.998 | S. cerevisiae deletion strains, locus YLR384C, strain iki3, active compounds read low 0.986 | S. cerevisiae deletion strains, locus YML120C, strain ndi1, active compounds read low 0.998 | S. cerevisiae deletion strains, locus YMR058W, strain fet3, active compounds read low 0.993 | S. cerevisiae deletion strains, locus YMR125W, strain sto1, active compounds read low 0.982 | S. cerevisiae deletion strains, locus YMR129W, active compounds read low 0.99 | S. cerevisiae deletion strains, locus YMR205C, strain PFK2, active compounds read low 0.982 | S. cerevisiae deletion strains, locus YMR231W, strain pep5, active compounds read low 0.98 | S. cerevisiae deletion strains, locus YNL071W, strain lat1, active compounds read low 0.994 | S. cerevisiae deletion strains, locus YNL183C, strain NPR1, active compounds read low 0.971 | S. cerevisiae deletion strains, locus YNL209W, strain ssb2, active compounds read low 1.01 | S. cerevisiae deletion strains, locus YNL248C, strain rpa49, active compounds read low 1.01 | S. cerevisiae deletion strains, locus YNL322C, strain KRE1 (second series), active compounds read low 0.998 | S. cerevisiae deletion strains, locus YNR049C, strain mso1, active compounds read low 0.977 | S. cerevisiae deletion strains, locus YOR001W, strain rrp6, active compounds read low 0.982 | S. cerevisiae deletion strains, locus YOR070C, strain gyp1, active compounds read low 0.999 | S. cerevisiae deletion strains, locus YOR080W, strain dia2, active compounds read low 0.974 | S. cerevisiae deletion strains, locus YOR083W, strain WHI5, active compounds read low 0.991 | S. cerevisiae deletion strains, locus YOR106W, strain vam3, active compounds read low 1 | S. cerevisiae deletion strains, locus YOR231W, strain MKK1, active compounds read low 1 | S. cerevisiae deletion strains, locus YOR265W, strain rbl2, active compounds read low 0.992 | S. cerevisiae deletion strains, locus YOR270C, strain vph1, active compounds read low 1 | S. cerevisiae deletion strains, locus YOR290C, strain snf2, active compounds read low 1.01 | S. cerevisiae deletion strains, locus YPL051W, strain arl3, active compounds read low 0.993 | S. cerevisiae deletion strains, locus YPL078C, strain atp4, active compounds read low 0.963 | S. cerevisiae deletion strains, locus YPL106C, strain sse1, active compounds read low 0.99 | S. cerevisiae deletion strains, locus YPL240C, strain hsp82, active compounds read low 1 | S. cerevisiae deletion strains, locus YPL256C, strain CLN2, active compounds read low 1.01
